Compound activity: PubChem BioAssay, National Center for Advancing Translational Sciences (NCATS)
PLK1 PBD inh – qHTS for Inhibitors of PLK1-PDB (polo-like kinase 1 - polo-box domain): Primary Screen | Plk1 PBD binding of FITC phosphopeptide, fluorescence polarization | Potency, µM, actives largely listed as inhibitors | 360,000 compounds, 2.8% hits; note: series mostly up to about 57 µM; nearly all actives have a fitted effect of over 65% in size
HP1b chromo inh – HTS for Inhibitors of HP1-beta Chromodomain Interactions with Methylated Histone Tails; Potency, µM (doses to about 114 µM), most hits filed as inhibitors; AlphaScreen HP1-beta / biotin-H3K9me3 peptide binding; Chromobox protein homolog 1 (Homo sapiens), P83916; 390,000 compounds, 0.56% hits; note: nearly all actives have a fitted effect of over 70% in size
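Compound inhibition of the preformed complex between 50 nM HP1-beta and 50 nM biotinylated H3K9me3 peptide was read by AlphaScreen. Buffer was PBS pH 7.4 with 0.01% Tween-20. Incubations ran 30 min at room temperature, with 10 ug/mL donor/acceptor beads.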
G9a block – qHTS Assay for Inhibitors of Histone Lysine Methyltransferase G9a | Histone-lysine N-methyltransferase EHMT2 (Homo sapiens), Q96KQ7 | G9a H3K9 monomethylation, AlphaScreen, 2 h | Potency, µM (top dose mostly 102 µM), actives largely listed as inhibitors | 350,000 compounds, 8.8% hits; note: nearly all actives have a fitted effect of over 75% in size
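G9a (20 nM) was preincubated 15 min with compound, then reacted 2 h at room temperature with 500 nM biotin-H3K9 peptide and 20 µM SAM. Monomethyl-H3K9 detected by AlphaScreen using anti-H3K9me1 antibody.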
BAZ2B block – qHTS Assay for Inhibitors of BAZ2B; Bromodomain adjacent to zinc finger domain protein 2B (Homo sapiens), Q9UIF8; AlphaScreen BAZ2B-H3K14Ac peptide displacement; Potency, µM (titrated, usually from 114 µM), hits mostly inhibitors; 360,000 compounds, 4.4% hits; AID 504333, 2011; note: nearly all actives have a fitted effect of over 60% in size
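Inhibition is scored as reduced AlphaScreen emission. The BAZ2B/b-H3(5-23)K14Ac complex (50 nM each) in PBS pH 7.4, 0.01% Tween-20 meets compound (up to 110 uM) for 30 min at RT before bead addition.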
VDR inh – Inhibitors of the vitamin D receptor (VDR): qHTS | Vitamin D3 receptor (Homo sapiens), P11473 | VDR-SRC2-3 peptide fluorescence polarization, 2 h | Potency, µM, most hits filed as inhibitors | 400,000 compounds, 0.93% hits
Target sequence (P11473 whole entry, looked up): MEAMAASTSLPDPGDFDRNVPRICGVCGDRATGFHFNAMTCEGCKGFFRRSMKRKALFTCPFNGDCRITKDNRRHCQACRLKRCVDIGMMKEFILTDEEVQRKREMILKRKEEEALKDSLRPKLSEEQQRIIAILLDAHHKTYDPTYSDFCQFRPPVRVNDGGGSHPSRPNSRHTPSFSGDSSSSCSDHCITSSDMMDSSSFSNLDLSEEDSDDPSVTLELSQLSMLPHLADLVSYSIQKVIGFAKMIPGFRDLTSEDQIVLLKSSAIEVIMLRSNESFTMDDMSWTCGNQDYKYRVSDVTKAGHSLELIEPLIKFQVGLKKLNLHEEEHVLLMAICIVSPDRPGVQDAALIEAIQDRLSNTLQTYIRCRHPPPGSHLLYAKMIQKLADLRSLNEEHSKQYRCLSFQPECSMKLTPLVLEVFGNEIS
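Two reagent solutions held at 4 deg C in the dark were dispensed, compounds pinned at 23 nl, and the mixture incubated 2 h at room temperature. Read-out: fluorescence polarization of VDR–SRC2-3 peptide binding.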
JMJD2A Tudor – qHTS Assay for Inhibitors of JMJD2A-Tudor Domain | Lysine-specific demethylase 4A (Homo sapiens), O75164 | AlphaScreen JMJD2A-Tudor / H3K4me3 peptide binding | Potency, µM (series often up to 114 µM), usual class: inhibitors | 390,000 compounds, 4.4% hits | AID 504339, 2011; note: nearly all actives have a fitted effect of over 50% in size
Each line names hits and unclear results; the compound was inactive in the other large screens. Hits are enriched below; roughly 11% of the tested compounds scored in any of these assays. Calls come from the whole dose curve; as a rule, active = well fitted curve in the direction sought with a large enough effect; inconclusive = small, poorly fitted or top-dose-only effect, or another doubt; inactive = no such curve, though single readings can be large; an effect the other way counts as inactive or inconclusive.

COc1ccc(C(=O)N=S2CCN(C(=O)c3ccc(Cl)cc3)CC2)cc1	G9a block 25µM
Cn1cccc1Cc1nnc(SCC(=O)N2CCOCC2)n1CCc1ccccc1	G9a block 44.7µM
COc1ccc(C(=O)NC(C)c2nnc(SCc3ccc(Cl)c(Cl)c3)n2C)cc1 (stereo not drawn)	G9a block 32µM, BAZ2B block inconclusive
CCOC(=O)c1cnc2c(cnn2C)c1NCCCN(C)C	none
COc1cc2c(cc1OC)CN(C(=O)c1cc(S(=O)(=O)N3CCOCC3)ccc1Cl)CC2	G9a block 50µM, JMJD2A Tudor inconclusive
Cc1sc(NC(=O)c2cc(-c3ccc(Cl)cc3)nc3ccccc23)c(C(N)=O)c1C	PLK1 PBD inh 13µM, HP1b chromo inh inconclusive, G9a block 13µM
Cc1nc(Nc2ccc(Cl)c(Cl)c2)sc1C(=O)Nc1ccccc1	PLK1 PBD inh 27µM, G9a block inconclusive, VDR inh inconclusive, JMJD2A Tudor 22µM
COc1cc(/C=N\Nc2nncn2N)ccc1OC(C)=O	G9a block 71µM
Fc1ccc([C@@H]2CCNC[C@H]2COc2ccc3c(c2)OCO3)cc1	HP1b chromo inh inconclusive, G9a block 24µM, BAZ2B block inconclusive, JMJD2A Tudor inconclusive
Cc1ccc(S(=O)(=O)NC(=O)C2(C)CCN2C(=O)c2cccc(F)c2)cc1 (stereo not drawn)	none (no result: HP1b chromo inh, G9a block, BAZ2B block, VDR inh, JMJD2A Tudor)
Cc1ccccc1CNS(=O)(=O)c1csc(C(N)=O)c1	none
COc1cc(/C=C/C(=O)O)cc(S(=O)(=O)Nc2ccc3c(c2)CCC3)c1OC	G9a block inconclusive
COc1ccc(-c2csc(/C(C#N)=C(\O)CSc3nccn3C)n2)cc1OC	G9a block 45µM, BAZ2B block 50µM
Cc1ccccc1OCC(=O)NCC(=O)OCC(=O)c1ccc2c(c1)CCCC2	none (no result: PLK1 PBD inh, G9a block, BAZ2B block)
O=C(O)c1ccccc1-c1cn2cc(Cl)ccc2n1	none
COc1cccc(C2Nc3ccccc3C(=O)N2O)c1O (stereo not drawn)	BAZ2B block inconclusive
Cc1cc(C)cc(N=c2c([N+](=O)[O-])nn(-c3ccc(Cl)cc3)n2O)c1	G9a block inconclusive, BAZ2B block inconclusive, JMJD2A Tudor inconclusive
COc1ccccc1C1C2=C(CC(C)(C)CC2=O)Nc2nnnn21 (stereo not drawn)	G9a block 28µM
CCOC(=O)c1ccc(NC(=O)CCSCCc2ccccn2)cc1	none
COc1ccc2[nH]c(=O)c(C(c3nnnn3CC3CCCO3)N3CCCCC3)cc2c1 (stereo not drawn)	none (no result: G9a block)
COc1ccccc1CCNC(=O)C(=O)NCC1OCCN1C(=O)c1ccc(Cl)cc1 (stereo not drawn)	none
COc1ccc(NC(=S)N2CCN(C(c3ccccc3)c3ccccc3)CC2)cc1OC	BAZ2B block inconclusive, JMJD2A Tudor inconclusive
Cc1n[nH]c(=S)n1Cc1ccccc1	G9a block 35µM, JMJD2A Tudor inconclusive
CC(C)(C)c1cc(/C=N/O)cc(C(C)(C)C)c1O	none
CC(=O)Nc1nc(-c2cccc3ccccc23)cs1	PLK1 PBD inh 3.8µM, VDR inh 25µM, JMJD2A Tudor inconclusive
Cc1ccc(C)c(NC(=O)c2ccccc2O)c1	PLK1 PBD inh 3.4µM, VDR inh inconclusive, JMJD2A Tudor inconclusive
Cc1ccc2nc(SCC(=O)c3c(N)n(C)c(=O)n(C)c3=O)[nH]c2c1	G9a block 0.89µM, BAZ2B block inconclusive
O=C(CSc1nnc(C2CC2)n1C1CC1)c1ccc(F)cc1	none
O=c1[nH]c(CSc2nnc(Cc3ccccc3)o2)nc2ccccc12	G9a block inconclusive
